Screening data (PubChem)
TRHR agonist = agonists of human TRH receptor. P34981. TRHR cells, calcium flux fluo-8, FDSS agonist mode. activation, % at 2 µM. actives 0.18% (n = 360,000). AID 493084; note: 0% is about no effect
Target sequence (P34981 whole entry, looked up): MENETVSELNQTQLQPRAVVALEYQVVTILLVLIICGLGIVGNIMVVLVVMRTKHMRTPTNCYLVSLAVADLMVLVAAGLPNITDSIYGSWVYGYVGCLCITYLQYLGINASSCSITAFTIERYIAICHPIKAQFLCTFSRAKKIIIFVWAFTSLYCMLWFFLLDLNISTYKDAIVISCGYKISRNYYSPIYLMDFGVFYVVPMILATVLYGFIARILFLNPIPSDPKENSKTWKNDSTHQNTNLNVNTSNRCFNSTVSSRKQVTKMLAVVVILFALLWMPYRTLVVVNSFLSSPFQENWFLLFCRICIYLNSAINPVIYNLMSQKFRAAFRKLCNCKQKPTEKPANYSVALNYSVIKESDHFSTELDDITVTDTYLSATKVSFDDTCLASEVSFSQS
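Agonist-mode FDSS calcium read (Ex 480/Em 530, 1 s cycles) in 1536-well TRHR cells with fluo-8 dye, after 10-cycle baseline and 23 nL compound addition; TRH at EC20 (10 nM final) added afterwards for the enhancer phase.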
D1 antagonist = antagonists of human D1 dopamine receptor | HEK293 TREx D1 cells, calcium flux, dopamine EC80; hits give low values | activity change, negative = inhibition, % at 10 µM | actives 3.2% (n = 360,000); in the data active = activity change below about -30%; note: % is set by controls: 0 for no effect and ±100 for the full control effect
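HEK293 T-REx cells expressing inducible, force-coupled D1 receptor; no-wash Ca dye, 30–90 min RT. Cmpd → 180 s read at 1 Hz → EC80 DA → 180 s read.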
D1 potentiator = potentiators of human D1 dopamine receptor; actives 0.036% (n = 360,000); AID 504651; potentiation, % at 10 µM; HEK293 TREx D1 cells, calcium flux, dopamine EC20 potentiation; in the data active = potentiation above about 30%; note: 0% is about no effect
TRHR enhancer = TRH receptor (human) allosteric enhancement | P34981 | TRHR cells, fluo-8 calcium fluorescence, EC20 TRH enhancement | enhancement, % at 2 µM | actives 0.66% (n = 360,000); in the data active = enhancement above about 30%; note: 0% is about no effect
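TRHR-expressing cells loaded with fluo-8 calcium dye were read kinetically (ex 480/em 530) during compound addition, then stimulated with an EC20 of TRH (10 nM final). Enhancement of the Gq-mediated intracellular calcium response was scored.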
D1 agonist = agonists of human D1 dopamine receptor. P21728. HEK293 T-REx D1 cells, calcium flux, agonist mode. activation, % at 2 µM. actives 1% (n = 360,000). AID 504660; note: 0% is about no effect
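Agonism was scored from calcium flux recorded over 180 s (1 read/s) after pintool compound addition, following a 10-cycle baseline. Cells were inducible force-coupled HEK293 TREx D1, plated overnight at 30 C and loaded with no-wash calcium dye.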
* hit, by the source's call; . = not tested or not shown; ! = not confirmed by another sample. Sampled rows, rich in hits. Any-hit rate of the full collection: about 4.7%. Cut-off read from the data, not from the text of the source, unless noted: active = activation above about 30%; inactive = the rest.

SMILES | TRHR agonist | D1 antagonist | D1 potentiator | TRHR enhancer | D1 agonist
Nc1nonc1-c1nc2ccccc2n1CC(=O)Nc1cccc(C(F)(F)F)c1 | 3 | -14 | -1 | -6 | 10
CCOc1cccc(C(=O)Nc2ccc3[nH]ncc3c2)c1 | 0 | -32* | -6 | -4 | -4
COc1ccc(/C=N/NC(=O)C(C)n2nnc3ccccc32)cc1OC (centres undefined) | 0 | -74* | -7 | 1 | 0
Cc1ccc(NC(=O)CSc2ccc(-c3ccc4c(c3)OCO4)nn2)cc1F | 1 | -2 | -4 | 0 | -1
COc1ccc(CCNC(=O)c2cc(Nc3cc(C)cc(C)c3)nc3ccccc23)cc1OC | -1 | -25 | 5 | 2 | 0
Cc1ccc(C(=O)N2CCCC(CCC(=O)N3CCN(c4ccccn4)CC3)C2)cc1C (centres undefined) | -1 | -39* | -5 | -5 | 7
O=C1CC(NS(=O)(=O)c2ccc([N+](=O)[O-])cc2)CN1c1ccc(Cl)cc1 (centres undefined) | 0 | 1 | -7 | -2 | 11
Cc1[nH]c2ccccc2c1C(=O)CN1C(=O)C(=O)N(CCC2=CCCCC2)C1=O | 0 | -32* | 0 | 2 | 0
O=C(c1ccco1)N1N=C(C2CCCCC2)CC1(O)C(F)(F)F (centres undefined) | 0 | -38* | -5 | -5 | 2
O=C(Nc1ccc(Br)cc1F)c1cc(S(=O)(=O)NCc2ccc(F)cc2)ccc1F | 0 | -23 | -2 | 10 | -1
O=C(Nc1ccncc1)C1CCN(S(=O)(=O)c2cccs2)CC1 | 0 | 3 | -5 | 1 | 5
Cc1cc(F)ccc1NC(=O)CCCN(C)S(=O)(=O)c1ccc(F)cc1 | -1 | -6 | -5 | -6 | 4
N#C/C(=C\c1ccc(O)cc1)C(=O)NCc1cccc(Cl)c1 | -1 | -21 | -10 | 13 | 53*
O=C(NC1CCCC1)c1ccc(COc2ccccc2Br)o1 | -2 | 1 | -12 | -6 | 6
Cc1cc2nc3c(=O)[nH]c(=S)[nH]c3nc2cc1NC(=O)C(F)(F)F | 4 | 0 | 1 | 3 | 64*
CCOC(=O)c1c(S(=O)(=O)N2CCCC(C(=O)Nc3cccc(CC)c3)C2)c(C)n(CC)c1C (centres undefined) | 1 | 11 | -3 | 8 | 5
Cc1ccccc1NC(=O)N1C2CCC1CC(O)(c1cccnc1)C2 (centres undefined) | -1 | -34* | -2 | -4 | 0
CC(C)Oc1ccc(C(CCN)C2CCCCC2)cc1 (centres undefined) | 18 | 40 | 12 | 2 | 102*
CC(C)CC(NC(=O)C1CCC(C)CC1)C(=O)Nc1cccnc1 (centres undefined) | 0 | -35* | -3 | -7 | 0
CC(CNC(=O)c1cc(-c2ccccc2)n[nH]1)c1ccccc1 (centres undefined) | 0 | -51* | -3 | -2 | 0
CCc1ccc(-c2cc(C(=O)N/N=C/c3ccco3)[nH]n2)cc1 | 0 | -67* | 3 | 0 | 27
Cc1cc2c(s1)c1cnn(Cc3c(Cl)cccc3Br)c(=O)c1n2C | 1 | 20 | 5 | -1 | 0
CC(C)n1nnnc1SCC(=O)N1CCN(Cc2ccc3c(c2)OCCO3)CC1 | 1 | 10 | -1 | 7 | 4
Cc1c(NC(=S)NC(=O)c2ccc(-c3ccc(Cl)cc3)o2)cccc1C(=O)O | 0 | -31* | -5 | 5 | -4
CCOc1ccc(NC(=O)CCn2cccn2)cc1 | 0 | -2 | -5 | 3 | 0
CCC(=O)Nc1nc2ccc(NC(=O)COc3ccccc3)cc2s1 | -1 | -72* | -4 | -21 | 2
O=C(CNC(=O)C(c1ccccc1)c1ccccc1)N/N=C\c1ccc(C(=O)O)cc1 | 0 | 20 | 4 | 9 | -2
Cc1cccc(NC(=O)CCNS(=O)(=O)c2ccc(Cl)cc2)c1 | 0 | 0 | -3 | 20 | 1
COc1ccc(NC(=O)Nc2ccc(F)cc2)cn1 | 1 | -18 | -2 | 2 | 16
O=C(c1c[nH]c2ccccc12)C(Cl)c1ccccc1 (centres undefined) | -2 | -39* | -1 | 5 | 18
